Sampled rows, rich in hits. Any-hit rate of the full collection: about 0.37%.
Cdc42 wt: human Cdc42 wildtype GTP binding change, either direction; P60953; GST-Cdc42 beads, Bodipy-GTP binding, flow cytometry; actives lie on both sides; percent activity (GTP binding), % at 10 µM; hit rate 0.2% among 190,000; AID 761;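 active = percent activity GTP binding at least 20 points away from the 100% baseline, either down as inhibitor or up as activator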;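 note: median bead fluorescence of bound Bodipy-FL-GTP at 100 nM; 0% = excess unlabeled GTP control and 100% = no compound control; below 100% means less GTP binding so inhibitor and above means activator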
Target sequence (P60953 whole entry, looked up): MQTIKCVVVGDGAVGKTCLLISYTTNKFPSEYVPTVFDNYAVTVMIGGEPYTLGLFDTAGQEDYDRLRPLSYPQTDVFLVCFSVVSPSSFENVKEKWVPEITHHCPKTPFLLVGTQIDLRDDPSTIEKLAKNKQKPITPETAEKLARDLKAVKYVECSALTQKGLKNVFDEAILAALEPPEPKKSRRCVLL
Rab7 wt GTP bind: alters GTP binding to wildtype dog Rab7; hit rate 0.055% among 190,000; AID 758; GST-Rab7 beads, fluorescent GTP binding, flow cytometry; actives lie on both sides; untreated = 100%, excess cold GTP = 0%; GTP binding activity (percent of control), % at 10 µM;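 active = fluorescent GTP binding to Rab7 beads changed by at least 20 points from the 100% baseline, either direction, mostly lower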;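 note: median green fluorescence of bound Bodipy-FL-GTP per Rab7 bead population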
Rab2 wt GTP: changes GTP binding to wildtype dog Rab2A, up or down. GTP binding activity, % at 10 µM. hit rate 0.19% among 190,000. GST-Rab2 wt beads, Bodipy-GTP binding, flow cytometry. P61105;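 active = GTP binding activity at least 20 points away from 100%, either lowered or raised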;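 note: 0% = beads with excess unlabeled GTP and 100% = no-compound control corrected for plate trend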
HRas wt GTP: human HRas wildtype GTP binding, change in either direction; P01112; GST-Ras wt beads, Bodipy-FL-GTP binding, flow cytometry; actives lie on both sides; GTP binding activity, % at 10 µM; hit rate 0.14% among 190,000; AID 759;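 active = GTP binding activity at least 20% away from the 100% baseline, either lowered as inhibitor or raised as activator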;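 note: 0% = unlabeled GTP competition control and 100% = no-compound control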
Target sequence (P01112 whole entry, looked up): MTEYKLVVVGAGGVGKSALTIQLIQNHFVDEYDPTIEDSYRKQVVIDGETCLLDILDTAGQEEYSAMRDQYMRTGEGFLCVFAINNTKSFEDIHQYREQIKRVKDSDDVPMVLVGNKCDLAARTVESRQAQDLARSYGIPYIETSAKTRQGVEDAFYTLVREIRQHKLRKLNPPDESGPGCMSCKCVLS
Rac1 wt GTP bind: alters GTP binding to wildtype human Rac1; P63000; GST-Rac1 beads, fluorescent GTP binding, flow cytometry; actives lie on both sides; 0 = cold GTP competed, 100 = untreated; GTP binding activity (% of control), % at 10 µM; hit rate 0.27% among 190,000; AID 757;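 active = GTP binding activity at least 20 points away from the 100% control level, either lower or higher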
Rac1 mut GTP: human Rac1 activated mutant GTP binding change; GST-Rac1 activated beads, fluorescent GTP binding, flow cytometry; actives lie on both sides; 100% means binding = to untreated wells; AID 764; percent activity (GTP binding), % at 10 µM; hit rate 0.11% among 190,000;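 active = GTP binding at least 20 percentage points away from the 100% baseline, in either direction, so actives lie on both sides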
The depositor's hits bear a star; [ ] = dose if it differs, or a comment.

SMILES	Cdc42 wt	Rab7 wt GTP bind	Rab2 wt GTP	HRas wt GTP	Rac1 wt GTP bind	Rac1 mut GTP
COc1cc(C(=O)OCC(=O)Nc2ccc3c(c2)OC(F)(F)O3)ccc1OCc1c(C)noc1C	34*	28*	40*	43*	39*	37*
CC(=O)Nc1ccc(NC(=O)CCn2nnc3ccccc32)cc1	86	39*	35*	32*	102	101
CCCc1nnc2c(N(C)S(=O)(=O)c3ccc(C)cc3)nc3ccccc3n12	101	101	97	101	104	101
O=C(Nc1cccc(S(=O)(=O)N2CCCC2)c1)c1ccc2c(c1)OCO2	99	92	90	92	90	94
O=C(COc1ccccc1-c1ccccc1)N/N=C/c1ccncc1	60*	58*	61*	59*	55*	55*
O=C(CCCN1C(=O)/C(=C/c2ccccc2Cl)SC1=S)NNC(=O)c1ccccc1Cl	97	101	100	98	101	100
O=C(COc1cccnc1[N+](=O)[O-])NC1CCS(=O)(=O)C1 (stereo not given)	100	97	100	103	103	104
Cc1c(NS(=O)(=O)c2ccc3c(c2)Cc2ccccc2-3)c(=O)n(-c2ccccc2)n1C	78*	90	81	85	80	76*
O=c1[nH]c(N/N=C\c2ccc3c(c2)OCO3)nc2ccccc12	78*	85	77*	80*	67*	86
Nc1c(C(=O)C2CC2)sc2nc(-c3cccs3)cc(C(F)(F)F)c12	109	116	117	110	120*[activator]	103
CCCCCC(=O)Nc1ccc(-c2csc(N)n2)cc1	97	108	97	97	97	93
CC(=O)Nc1ccc(Nc2ccc3c4c(cc(=O)n3C)-c3ccccc3C(=O)c24)cc1	88	93	85	86	77*	87
COc1cc2[nH]c(=O)n(C3CCCCC3)c(=O)c2cc1OC	103	102	101	102	106	98
COc1ccc(CCNC(=O)C(=O)Nc2nccs2)cc1OC	99	97	99	99	98	97
COc1cc(/C=C2\SC(=Nc3ccc(O)cc3)NC2=O)cc(OC)c1O	79*	96	83	84	72*	86
Cc1cccc(C(=O)OCc2cncs2)c1	97	98	92	96	100	96
CCOC(=O)c1cc(C(=O)OCC)c(=O)[nH]c1C	107	97	100	97	111	100
NC(=O)C1(N2CCCCC2)CCN(C(=S)NC2CCCC2)CC1	94	95	94	95	98	96
Cc1ccc(-c2nnc3c4ccccc4c(C)nn23)cc1NC(=O)CN1CCOCC1	96	95	94	96	97	97
Cc1ccc2c(c1)c1nnc(SCC(=O)N3CCCc4ccccc43)nc1n2CC(=O)O	64*	84	66*	67*	66*	82
O=C1c2ccccc2-n2c1nc1ccccc1c2=O	81	97	82	82	77*	88
Cc1nc2ncccn2c1-c1csc(Nc2ccc(N(C)C)cc2)n1	92	107	93	92	90	92
COc1ccc(-c2nnc(SCC(=O)c3cccs3)o2)cc1	54*	59*	60*	42*	58*	62*
O=C(O)c1ccc(Nc2nc(-c3cc4ccccc4oc3=O)cs2)cc1O	84	94	87	87	79*	88
Cc1cnc(C(=O)OCC(=O)N(Cc2ccccc2)C(C)C)cn1	100	96	98	98	99	97
Nc1nc(SCC(=O)NCCOCCO)nc2sc3c(c12)CCCC3	96	93	98	93	95	96
COc1ccc(S(=O)(=O)NC(C(=O)NCCc2ccccn2)C(C)C)cc1 (stereo not given)	105	109	107	105	111	105

High-throughput results as filed in PubChem.
